Pf growth 96h: Primary qHTS for delayed death inhibitors of the malarial parasite plastid, 96 hour incubation. AID 504834, 2011. P. falciparum luciferase reporter growth, 96 h. Potency, µM (doses to about 28.7 µM), without a hit: at the highest dose activity change, negative = inhibition, actives largely listed as inhibitors. 320,000 tested, 6.9% active; note: potency is the fitted concentration of half-maximal effect; % is set by controls: 0 for no effect and ±100 for the full control effect
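P. falciparum expressing integrated firefly luciferase grown in erythrocytes (2% hematocrit, 0.05% parasitemia final) with compounds for 96 hours at 37 C, 5% CO2. Growth inhibition read as loss of luminescence after adding luciferase detection reagent.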
NS1 function inh: qHTS Assay for Inhibitors of Influenza NS1 Protein Function; Potency, µM (top dose mostly 46.1 µM), inactives show at the highest dose activity, positive = more growth; 270,000 tested, 0.4% active; AID 2326, 2010; calls by dose curve; note: potency is the fitted concentration of half-maximal effect; actives are rising curves; nearly all actives have a fitted effect of over 50% in size
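Growth recovery, yeast-based: influenza A NS1 expressed in S. cerevisiae causes slow growth, and suppressors are detected by OD600. The parent strain without NS1 is used as positive control.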
CHX counter: Cycloheximide Counterscreen for Small Molecule Inhibitors of Shiga Toxin; max response, %; 300,000 tested, 12% active; cell reporter, cycloheximide protein synthesis inhibition counterscreen; in the data active = max response mostly above about 13%, no sharp cut-off; inactive = mostly below about 14%; note: read at 38.3 µM for the half of the compounds with a filed dose; 0% is about no effect
Pf growth 48h: Primary qHTS for delayed death inhibitors of the malarial parasite plastid, 48 hour incubation | Potency, µM (highest dose often 28.7 µM), inactives show at the top dose activity change, negative = inhibition, most hits filed as inhibitors | P. falciparum luciferase growth in erythrocytes, 48 h | 310,000 tested, 5.9% active; note: potency is the fitted concentration of half-maximal effect; % is set by controls: 0 for no effect and ±100 for the full control effect
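Luciferase-expressing parasites in RBCs, 2% Hct / 0.1% parasitemia final; RPMI 1640 + 0.5% Albumax; 37 C, 5% CO2, one generation; luminescence read-out, lower signal = inhibition.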
Shiga inhibitor: A qHTS for Small Molecule Inhibitors of Shiga Toxin | Vero cells, Shiga toxin protein synthesis inhibition reporter | inhibition, % at 38.7 µM | 290,000 tested, 9.2% active; in the data active = inhibition mostly above about 28%, no sharp cut-off; inactive = mostly below about 43%; note: 0% is about no effect
An asterisk follows results filed as active; ? = inconclusive; nt = no result shown; [ ] = dose if it differs, or a comment. In the library only some 21% were active in any assay of this set; here they are far more common. Unless noted, calls come from the whole dose curve; as a rule, active = well fitted inhibition curve with a large enough effect; inconclusive = small, poorly fitted or top-dose-only effect, or another doubt; inactive = no such curve, though single readings can be large or run the other way.

SMILES | Pf growth 96h | NS1 function inh | CHX counter | Pf growth 48h | Shiga inhibitor
COc1ccc(Cl)cc1C(=O)C1CCCN(Cc2cnc(N3CCOCC3)s2)C1 (centres undefined) | 10.4µM* | -1.8% | 0.2 | ? | -22.7
CCOc1cc(NC(=S)NCCOC)c(OCC)cc1NC(=O)c1ccco1 | ? | 2.6% | -8.7 | -25.3% | -10.1
COc1cc(CNCc2c[nH]c3ccccc23)cc(OC)c1 | ? | 0.1% | -2.3 | ? | -21.0
O=C(CSc1nc2ncccc2[nH]1)NCCc1ccccc1 | 12.8% | 0.7% | -4.2 | 25.1% | 6.0
C=CCOc1ccc(CN(C)C(=O)C2CCCO2)cc1 (centres undefined) | 21.5% | 5.2% | -2.0 | 7.4% | 35.0
CCOC(=O)NC(=O)CSc1nnc(C)s1 | 20.9% | 9.2% | -1.3 | 5.4% | 8.7
O=C1c2ccccc2C2=Nc3ccccc3SC(c3ccc(Cl)cc3)C12 (centres undefined) | -24.6% | -9.8% | 2.8 | 0.522µM* | -6.3
Cc1c(Cl)cccc1N/C(=N/S(=O)(=O)c1cccs1)c1ccccc1 | ? | -1.7% | -3.8 | -1.1% | -18.6
NC(=O)C1CCN(C(=O)N2c3ccccc3Sc3ccccc32)CC1 | 10.2%[5.75 µM] | -16.1% | -5.1 | ? | -8.6
CN(C(=O)COC(=O)c1ccc(NS(=O)(=O)c2cccs2)cc1)C1CCCCC1 | -14.2% | -16.3% | -3.0 | -8.0% | -1.5
COc1ccc(C(=O)c2sc(Nc3ccccc3)c(C(=O)Nc3ccc(OC)c(OC)c3)c2N)cc1 | ? | 15.6% | 12.0 | 13.1µM* | 24.2
COc1ccc(Cl)cc1-c1nc(N)nc(N(C)C)n1 | -0.5% | -3.9% | -2.9 | -4.5% | -7.3
COc1ccc(NC(=S)NC(NC(=O)c2cccc(Cl)c2)C(Cl)(Cl)Cl)c([N+](=O)[O-])c1 (centres undefined) | ? | 7.3% | -2.3 | 3.29µM* | 15.9
CC/C(=N\Nc1ccccc1)c1c(O)n(C)c(=O)n(C)c1=O | ? | 2.1% | -7.5 | -16.4% | -6.1
O=C(Nc1ccc(S(=O)(=O)NC2=NCCCCC2)cc1)c1ccc([N+](=O)[O-])s1 | 13.1µM* | nt | nt | 10.4µM* | nt
O=C(NCC(c1cccnc1)N1CCN(c2ccc(F)cc2)CC1)Oc1ccccc1 (centres undefined) | ? | -47.3% | -4.6 | 8.28µM* | -2.9
O=C(CCC(=O)Nc1nnc(C2CCCCC2)s1)NCc1cccs1 | 10.4µM* | 5.6% | 6.4 | 20.0% | 22.2
Cc1ccc(C)c(S(=O)(=O)NC(CCC(N)=O)C(=O)O)c1 (centres undefined) | 8.0% | -2.8% | -6.3 | 11.3% | -23.9
COc1cc(OC)c(-c2nc(-c3ccncc3)no2)cc1OC | 28.4% | -7.2% | 9.1 | 78.4% | -6.8
Cn1c(=O)c2c(nc(SCC(=O)NCc3ccc4c(c3)OCO4)n2Cc2ccc(F)cc2)n(C)c1=O | 10.4µM* | 10.9% | 0.1 | 13.1µM* | 5.8
COc1ccc(C(=O)N2CCN(Cc3ccc4c(c3)OCO4)CC2)cc1OC | 9.28µM* | 6.7% | 1.1 | -3.6% | 7.1
COc1ccc(OCC(=O)Nc2ccccc2Cl)cc1 | 24.4% | -9.3% | 1.7 | 19.5% | 37.2
O=C(/C=C/c1cccs1)N1CCN(c2ccccc2F)CC1 | -6.1% | -10.5% | 14.9* | -1.3% | 63.4*
CC(=O)Nc1ccc(S(=O)(=O)NC2=C(N3CCN(c4ccc(F)cc4)CC3)C(=O)c3ccccc3C2=O)cc1 | nt | 7.3% | 8.8 | 0.738µM* | -9.7
CN(Cc1ccccc1F)c1nc(-c2cccs2)nc2ccccc12 | -4.3% | -42.4% | 3.2 | 9.28µM* | 6.9
SMILES | Pf growth 96h | NS1 function inh | CHX counter | Pf growth 48h | Shiga inhibitor
COc1ccc(-n2c(C)cc(C)c(C(C)=O)c2=S)cc1 | 11.7µM* | -2.8% | -2.9 | 14.7µM* | -3.1
CC(=O)O[C@]1(C(C)=O)CC[C@H]2C3C=C(Cl)C4=CC(=O)[C@@H]5C[C@H]5[C@]4(C)C3CC[C@@]21C (some centres undefined) | nt | -7.2% | nt | nt | nt
COc1ccc(S(=O)(=O)NCC(=O)N(CC(=O)NCc2ccco2)C2CCCC2)cc1 | -1.6% | -6.6% | 8.1 | 1.0% | 35.1
COC(=O)C1=C(C)NC(=O)NC1c1ccc(OC(=O)c2ccco2)cc1 (centres undefined) | ? | -4.8% | 1.1 | 9.9% | -4.4
CC1CCCCC12NC(=O)N(CC(=O)Nc1sccc1C(N)=O)C2=O (centres undefined) | 33.8% | nt | nt | 7.1% | nt
Cc1csc(NC(=O)CSC2=NS(=O)(=O)c3ccccc3N2)n1 | 18.7% | nt | nt | 17.9% | nt
O=S1(=O)N=C(N/N=C/c2ccccn2)c2ccccc21 | ? | 1.2% | -1.2 | ? | -14.3
CNC(=O)c1ccc(CNC(=O)OCc2ccccc2)cc1 | -39.2%[5.75 µM] | -3.8% | 2.8 | 21.4% | 21.7
Cc1ccc(C(=O)Nc2ccc(C(=O)O)cc2)cc1S(=O)(=O)NCc1ccccc1 | ? | nt | -6.1 | 16.1% | 17.6
O=C(NCCN1C(=O)S/C(=C\c2ccccc2)C1=O)c1cc(S(=O)(=O)N2CCOCC2)c(Cl)cc1Cl | ? | 8.7% | -0.7 | ? | -5.7
CC(C)c1ccc(OCC(=O)NC2=NCCS2)cc1 | -25.2% | nt | 68.9* | 344.2% | 98.2*
COc1ccc(CC(C)NCCC(c2ccccc2)c2ccccc2)cc1 (centres undefined) | 10.4µM* | -25.1% | -1.8 | ? | -9.9
C/C(=N\NC(=O)c1ccccn1)C12CC3CC(CC(C3)C1)C2 | 208.1% | 2.0% | 31.2* | 46.1% | 53.7*
CC1CC(=O)c2c(cc3c(-c4c(O)cc(O)c5c(O)c6c(cc45)OC(C)CC6=O)c(O)cc(O)c3c2O)O1 (centres undefined) | 5.7% | ? | 1.6 | 0.415µM* | -19.7
O=c1[nH]c2ccccc2nc1/C=C(\O)C1CC1 | ? | 23.4% | 2.9 | 31.5% | -5.3
CC(=O)Nc1ccc(-c2nnc(SCC(=O)NCc3ccco3)n2C)cc1 | 6.57µM* | 6.9% | -3.5 | nt | 2.0
COC(=O)C1=C(c2ccc(F)cc2F)C[C@@H]2CC[C@H]1N2C(=O)NCCNC(C)=O | 34.4% | nt | nt | -8.6% | nt
CCc1ccc(NC(=O)Cn2nc(C(=O)O)c3ccccc3c2=O)cc1 | 39.5% | 4.8% | 4.1 | 34.0% | -12.5
O=C(N=C1SC2CS(=O)(=O)CC2N1c1ccc(F)cc1)C1CC1 (centres undefined) | 20.4% | 16.9% | -6.6 | -4.3% | -4.4
O=C(CN1CCCCC1)NN(Cc1ccccc1)c1ccccc1 | ? | -13.5% | -1.5 | 31.3% | -19.1
O=S1(=O)N=C(N/N=C/C=C/c2ccccc2)c2ccccc21 | 13.1µM* | 12.0% | 0.8 | ? | -13.6
CCn1c(CCCOc2ccc(Cl)cc2Cl)n[nH]c1=S | -13.0% | 4.2% | 21.2* | 0.2% | 56.8*
COc1ccccc1CC(=O)Nc1ccc(-c2nnc(-c3ccco3)o2)cc1 | 135.3% | -28.7% | 24.5* | 8.28µM* | 47.3
C=CCSc1ncccc1C(=O)NCc1ccccc1 | 11.7µM* | -23.8% | -1.7 | 18.1% | -8.6
N#C/C(=C\c1c(F)cccc1Cl)c1nn(-c2ccccc2)c(-n2cccc2)c1C#N | ? | 7.9% | -2.2 | 11.7µM* | 10.0
C/C(=N/OCC(=O)Nc1ccccc1)c1cccs1 | 49.7% | -51.5% | 27.0* | 87.2% | 59.7*
O=C(Nc1nnc(C2CC2)s1)c1cccs1 | ? | -38.2% | 51.0* | 110.1% | 99.5*
CC1(C)CC(=O)C(C=Nc2cccnc2)=C(O)C1 | 6.6% | -3.4% | 16.6 | 33.0% | 3.3

Source: PubChem (National Center for Advancing Translational Sciences (NCATS))
